Drawing on PubChem BioAssay (NCI), this text covers growth for seven compounds.

This is part of a sample that, as a whole, favours compounds with a hit. Of some 83,000 tested, about 20% had one in any assay.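 Values shown are percent growth following 48 h exposure of cells in 96-well plates to a single concentration of compound; below 10 was considered active.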 A number with no mark means an inactive call. Calls of active or inactive are those of the source.

Common to all, as to assay: NCI-60 one-dose screen, 48 h (100 = growth as untreated, 0 = no growth, -100 = all killed)
Holding throughout (settings): 10 µM unless noted

The subject of assay [1] is DU-145 prostate.
Assay [2] concerns K-562 leukemia.
Assay [3] deals with MALME-3M melanoma.
For assay [4], the system named is MDA-MB-231 breast.
Assay [5] has as its system RXF 393 renal.
For assay [6], the system named is SF-268 CNS.
In assay [7] the test system is SF-295 CNS.
The subject of assay [8] is SF-539 CNS.
Assay [9] has as its system UACC-257 melanoma.
Assay [10] relates to M14 melanoma.
Assay [11] has as its system HCT-15 colon.
The subject of assay [12] is HT29 colon.
For assay [13], the system named is SNB-75 CNS.
For assay [14], the system named is SNB-19 CNS.
For assay [15], the system named is U251 CNS.
In assay [16] the test system is PC-3 prostate.
Assay [17] has as its system SK-MEL-5 melanoma.
The test system of assay [18] is UACC-62 melanoma.
For assay [19], the system named is LOX IMVI melanoma.
In assay [20] the test system is SK-MEL-28 melanoma.

Take `CN(C)CCCC1(c2ccc(F)cc2)OCc2cc(-c3cc4ccccc4s3)ccc21` (stereo not given): the growth in [1] was 18%; in [2], -17.5% (active); in assay [3], -77.4% (active); in [4], -42.4% (active); in [5] it was 34.8%; in assay [6], 38.3%. The growth in assay [7] is 70.4%; in assay [8], -58.8% (active); in [9], -29.1% (active); in assay [10], -68.7% (active); in assay [11] it was -49% (active); in [12], -67.1% (active). The growth in assay [13] was 25.2%; in [14], 71.2%; in [15], -83% (active); in assay [16] it was 28.8%; in assay [17], 60.9%; in assay [18] it was -62.1% (active). The growth is -93.6% (active) in [19] and -87.5% (active) in assay [20].

As for `CCc1ccc(CCC(=O)Nc2ncc(Cc3ccccc3)s2)o1`, the growth in assay [1] is 26.7%; in assay [2] it was 11.8%; in [3] it was 65.2%; in assay [4], 52.5%; in [5], 2.15% (active); in assay [6] it was 61.1%. Besides, the growth in [7] is 15.1%; in [8], -10.1% (active); in [9], 58.9%; in assay [10], 10.5%; in [11], 20.2%; in [12] it was 9.07% (active). For the same compound, the growth in [13] was 3.46% (active); in assay [14] it was 52.9%; in assay [15], 27.2%; in [16] it was 26.7%; in assay [17], 42.8%; in assay [18], 23%. Besides, the figures for the growth in assay [19] and in assay [20] were 42.4% and 56.4%, respectively.

Regarding `NC(=O)c1cnc(Nc2cccc(N)c2)nc1NCCCNC(=O)C1CCC1`, the growth in [1] is 75.9%; in assay [2], 52%; in assay [3], 80.3%; in [4] it was 50.1%; in assay [5] it was 21.4%; in [6], 76.2%. Also, the growth was 69.3% in assay [7]; 5.4% (active) in assay [8]; 107% in assay [9]; 55.4% in assay [10]; 101% in assay [11]; 92.9% in assay [12]. Moreover, the growth in assay [13] is 53.8%; in assay [14], 82.8%; in assay [15], 64.8%; in assay [16], 72.4%; in assay [17], 84.6%; in assay [18] it was 70%. In addition, the growth in [19] was 68.7%; in [20] it was 92%.

As for `N#CSc1c[nH]c2cccc(/C=C/C(=O)/C=C(O)/C=C/c3cccc4[nH]cc(SC#N)c34)c12`, the growth was -78.7% (active) in [1]; -12.9% (active) in assay [2]; -82.3% (active) in assay [3]; -78.3% (active) in assay [4]; -62.9% (active) in assay [5]; -31.9% (active) in assay [6]. Besides, the growth is -87.7% (active) in [7]; -68.5% (active) in assay [8]; -27.4% (active) in assay [9]; -59.7% (active) in [10]; -79.1% (active) in assay [11]; -62.7% (active) in [12]. In addition, the growth in [13] was -23.1% (active); in assay [14] it was -80.6% (active); in [15], -91.9% (active); in assay [16], -53% (active); in [17] it was -87.5% (active); in [18], -65.4% (active). Also, the growth is -94.8% (active) in assay [19] and -68.2% (active) in assay [20].

Turning to `CCOC(=O)c1nn(CC(O)c2ccccc2)c(NC(=O)Nc2cccc(F)c2)c1C` (stereo not given), the growth in assay [1] was 94.4%; in assay [2], 92.4%; in assay [3], 100%; in assay [4], 90%; in assay [5] it was 107%; in assay [6], 95.4%. In addition, the growth was 92.2% in assay [7]; 102% in assay [8]; 86.8% in assay [9]; 103% in assay [10]; 98% in assay [11]; 101% in assay [12]. Moreover, the growth in assay [13] is 108%; in [14], 97.3%; in assay [15], 92%; in assay [16], 92.5%; in assay [17] it was 96.7%; in assay [18] it was 80.8%. Besides, the results for the growth in assay [19] and in [20] were 98.4% and 113%, respectively.

For `CCN(CC)CCCN1C(=O)c2c(c(C)c3c(oc4ccc(OC)cc43)c2C)C1=O`, the growth in assay [1] was 112%; in assay [2], 0.0716% (active); in assay [3], 97.1%; in assay [4] it was 99.5%; in assay [5], 70.3%; in [6], 98.6%. Further, the growth in assay [7] is 110%; in assay [8], 91.8%; in assay [9] it was 103%; in assay [10], 104%; in [11] it was 94.9%; in assay [12], 90.9%. The growth is 109% in assay [13]; 94.4% in assay [14]; 96.4% in assay [15]; 97.4% in [16]; 75.1% in assay [17]; 102% in assay [18]. In addition, the growth in assay [19] is 96.9%; in [20], 94.1%.

For `C#Cc1cccc(Nc2nc(C)nc3cc(NC(=O)CCl)ccc23)c1`, the growth was -95.8% (active) in assay [1]; 0.173% (active) in assay [2]; -77.6% (active) in assay [3]; -73.1% (active) in assay [4]; -87.2% (active) in assay [5]; -67.2% (active) in assay [6]. In addition, the growth is -79.7% (active) in assay [7]; -92.8% (active) in assay [8]; -60.9% (active) in assay [9]; -27.5% (active) in [10]; -63.7% (active) in assay [11]; -84% (active) in [12]. Besides, the growth in assay [13] was -94.7% (active); in assay [14] it was -32.9% (active); in assay [15], -93.9% (active); in [16], -81.2% (active); in assay [17], -94% (active); in assay [18] it was -46.5% (active). Moreover, the growth in [19] was -81.7% (active); in [20], -81.9% (active).
